Laboratory results from PubChem BioAssay (NCI).
The panel holds about 83,000 compounds, 20% with a hit somewhere; the sample as a whole holds those more often.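 Single-dose data. Exposure time 48 hours. Values below 10 considered active.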 Values without a mark were called inactive. Activity calls are given as the source filed them.

How the values were obtained:
Assay in all cases: NCI-60 one-dose screen, 48 h (100 = growth as untreated, 0 = no growth, -100 = all killed)
Conditions in all cases: 10 µM unless noted
SR leukemia = tested on: SR leukemia
RPMI-8226 leukemia = tested on: RPMI-8226 leukemia
OVCAR-8 ovarian = tested on: OVCAR-8 ovarian
OVCAR-5 ovarian = tested on: OVCAR-5 ovarian
OVCAR-4 ovarian = tested on: OVCAR-4 ovarian
SK-OV-3 ovarian = tested on: SK-OV-3 ovarian
IGROV1 ovarian = tested on: IGROV1 ovarian
OVCAR-3 ovarian = tested on: OVCAR-3 ovarian
HS 578T breast = tested on: HS 578T breast
NCI/ADR-RES ovarian = tested on: NCI/ADR-RES ovarian
T-47D breast = tested on: T-47D breast
BT-549 breast = tested on: BT-549 breast
MDA-MB-435 melanoma = tested on: MDA-MB-435 melanoma
SW-620 colon = tested on: SW-620 colon
MCF7 breast = tested on: MCF7 breast
HCT-116 colon = tested on: HCT-116 colon
HCC-2998 colon = tested on: HCC-2998 colon
KM12 colon = tested on: KM12 colon

SMILES | growth (SR leukemia) | growth (RPMI-8226 leukemia) | growth (OVCAR-8 ovarian) | growth (OVCAR-5 ovarian) | growth (OVCAR-4 ovarian) | growth (SK-OV-3 ovarian) | growth (IGROV1 ovarian) | growth (OVCAR-3 ovarian) | growth (HS 578T breast) | growth (NCI/ADR-RES ovarian) | growth (T-47D breast) | growth (BT-549 breast) | growth (MDA-MB-435 melanoma) | growth (SW-620 colon) | growth (MCF7 breast) | growth (HCT-116 colon) | growth (HCC-2998 colon) | growth (KM12 colon)
Fc1ccc2[nH]cc(-c3nonc3-c3c[nH]c4ccc(Br)cc34)c2c1 | 15.2% | 29.9% | 27% | 36.8% | 36% | 44.3% | 41.6% | 34.3% | 39.5% | 23% | 3.33% (active) | 55.5% | 47.5% | 28.5% | 12.6% | 20.2% | 2.9% (active) | 7.15% (active)
COc1cc(CNC(=O)/C=C/C=C/c2ccc3c(c2)OCO3)ccc1OCc1cn(-c2ccc(C)c(C)c2)nn1 | 81.5% | 86.3% | 71.3% | 104% | 46.7% | 86.5% | 76.1% | 82.8% | 91.4% | 80.5% | 80.5% | 88.3% | 76.9% | 92.1% | 81.9% | 75.2% | 98% | 84%
CC(C)(C)c1cc(-c2nc3ccc(N4CCN(S(C)(=O)=O)CC4)cc3[nH]2)cc(C(C)(C)C)c1O | 56.2% | 79.5% | 78.9% | 105% | 88.6% | 79.5% | 96.4% | 98.8% | 86.4% | 93.1% | 76.6% | 102% | 94% | 97.2% | 76.4% | 81.7% | 103% | 27.6%
O=C1/C(=C/c2ccc(F)cc2)COc2ccc(O)cc21 | 1.11% (active) | -19% (active) | 87.4% | 96.9% | 93.4% | 123% | 84.9% | 92.4% | 94.1% | 93.2% | 86.6% | 78.2% | 62.9% | 26% | 7.92% (active) | 23.6% | 90% | 45.9%
CCOC(=O)c1c2c(n3ccc(C)cc13)C(=O)c1ccccc1C2=O | 84.8% | 98% | 86.1% | 109% | 101% | 103% | 78% | 88.2% | 93.3% | 95% | 92.7% | 77.2% | 108% | 89.2% | 82.5% | 76.5% | 101% | 94.1%
Oc1ccc(CN2CCC(N3CCCCC3)CC2)c2cccnc12 | 19.7% | 19.4% | 25% | 47.2% | 22.7% | 16% | 25.4% | 28.8% | 27.6% | 30.8% | 15% | 38.9% | 18.7% | 30.2% | 11.8% | 18.9% | 32.2% | 30.8%
Brc1c2c(c(Br)c3ccccc13)CCCC2 | 99% | 100% | 91% | 104% | 112% | 89.5% | 98.1% | 110% | 95.5% | 107% | 84.4% | 112% | 111% | 103% | 96% | 91.4% | 110% | 102%
CC(=O)Cc1nsc(NC(=O)c2cc(-c3cc(Cl)cc(Cl)c3)oc2C)n1 | 98.3% | 93.5% | 97.8% | 104% | 104% | 99.2% | 102% | 106% | 102% | 103% | 88.1% | 98.1% | 101% | 101% | 97.4% | 107% | 99.9% | 103%
